In all, about 69,000 compounds went through this assay and about 8,600 (12%) showed an effect of 50% or more. Many of the other results were omitted from the sample, so strong results are more common in it than they were.

In this experiment the test system is Plasmodium berghei. The experiment can be described thus: Screen against P. berghei liver stage (PbLuc), transformed with Luciferase, at 10uM. Type of experiment: functional, HepG2. The settings on record: tested at 10 uM.
Consider `Cc1nc(O)c2nnn(C[C@H]3CCCN3C(=O)c3ccc(F)cc3)c2n1`, for which the INHIBITION is listed as 8.72%. As to `Cc1c[nH]c(CN(C)C(C(=O)O)c2c(F)cccc2Cl)n1` (centres undefined), the INHIBITION is listed as 16.5%.

`CN(C)Cc1cn2c(n1)CN(C(=O)Cc1ccsc1)CC2`: the INHIBITION is given as -15.6%. Regarding `CCn1ccc(C(=O)N2CCCN(Cc3ccccc3F)CC2)cc1=O`, the INHIBITION amounted to 73.4%. Turning to `Cc1cccc(C2CC(=O)Nc3c2c(=O)[nH]n3C(C)C)c1` (centres undefined), the INHIBITION is reported as 71.3%.

With `O=C1CCC2(CCN(Cc3cscn3)CC2)CN1CC1CCCO1` (centres undefined), the INHIBITION stood at -23.5%.

In the case of `CCN(Cc1ccc(O)c(C(=O)O)c1)CC1CCOCC1`, the INHIBITION is on record as 7.65%.

Regarding `CC(=O)N1CCCCC[C@@H]2[C@@H]1[C@H](c1cccc(F)c1)CN2C(C)=O`, the INHIBITION is on record as 20.1%. As for `CC(=O)N1CCC(N2CCC(c3nc(C)cc(C)n3)C2)CC1` (centres undefined), the INHIBITION was 24.8%. Take `COc1ccc2ccccc2c1CNCC1CCS(=O)(=O)C1` (centres undefined): the INHIBITION is listed as 46.4%. As for `CN1CCC2(CCN(C(=O)c3cccnc3)C2)C1` (centres undefined), the INHIBITION is on record as 12.2%. For `O=C(c1cscn1)N1CCc2ncc(CN3CCCC3)n2CC1`, the INHIBITION turned out to be 23.1%.

Take `COc1ccc(-c2noc(CNC(C)Cn3cccn3)n2)c(OC)c1` (centres undefined): the INHIBITION is reported as 53.8%. Take `CN(C)C(=O)[C@@H]1CCO[C@@H]2CCN(c3ncccn3)C[C@@H]21`: the INHIBITION was 8.85%. For `CC(CS(C)(=O)=O)N(C(=O)Nc1cc(F)ccc1Cl)C1CC1` (centres undefined), the INHIBITION was 3.63%. Take `O=C(CCn1c(C(F)F)cc2cccnc21)NC1CC1`: the INHIBITION is reported as 22%.

As to `CN(C)CC1CN(Cc2ccc(F)cc2)Cc2nccn2C1` (centres undefined), the INHIBITION amounted to 24.1%. As to `Cc1cn2c(=O)c(-c3ccnc(NC4CCOCC4)n3)cnc2s1`, the INHIBITION is -9.27%. As to `Cc1nc2n(n1)CC(Nc1ccnc(-c3ccccc3)n1)CC2` (centres undefined), the INHIBITION is -5.1%. As for `CN(C(=O)CNc1ccc(C#N)cc1)C1CCN(c2ccccn2)CC1`, the INHIBITION is recorded as 11.2%. Turning to `CC(=O)N(Cc1ncc(C(C)C)o1)C1CCN(Cc2ccno2)C1` (centres undefined), the INHIBITION was determined as 0.1995%. Take `Cc1ccoc1C1=NNC(=CN2CCn3c(nnc3C3CC3)C2)O1`: the INHIBITION amounted to 5.97%. Regarding `COCc1nc2ncc3c(=O)n(-c4ccccc4OC)ccc3n2n1`, the INHIBITION turned out to be 66.9%.

As to `Cc1n[nH]c(C)c1C1CCCN1C(=O)NCC(=O)NC(C)(C)C` (centres undefined), the INHIBITION is recorded as 43.3%. For the compound `O=C1CC2(CCN(Cc3ncc[nH]3)CC2)CN1Cc1ccc(Cl)cc1`, the INHIBITION is 12.4%. On to `CN(Cc1ccc(F)cc1)C(=O)NCc1nnc2n1CCC2`, for which the INHIBITION was -21.8%. Turning to `O=C(Nc1ccc2c(c1)OCO2)N1CCN(CCn2cccn2)CC1`, the INHIBITION is on record as 42.8%. As for `Cc1csc(CN2CCC[C@]3(C[C@H](OCC4CC4)CO3)C2)n1`, the INHIBITION came to 1.48%. The same measure for `CO[C@H]1CN(C(=O)c2ccc3oc(C)cc3c2)CC[C@@]12CCCO2`: 21.6%; for `CS(=O)(=O)CCC(=O)NC1(c2cccc(Br)c2)CC1`: 5.14%. In the case of `CC(C)C(C)N(Cc1cnc2ccccc2n1)Cc1ccco1` (centres undefined), the INHIBITION is recorded as 47%. As for `Cc1cc(CN(C)C2CCCN(Cc3noc(C)n3)C2)no1` (centres undefined), the INHIBITION is -14.7%. As for `Cc1cc(CN2CCc3nc(C(C)C)nc(O)c3CC2)c(C)s1`, the INHIBITION is on record as 62.9%. Take `CC(C)C(=O)NCc1ccc(N2CCCC2)nc1`: the INHIBITION is -24.2%. For the compound `COc1ccc(-c2ccnc(N)c2)c(OC)c1`, the INHIBITION is listed as -10.5%. On to `COc1cccc(CCC(=O)Nc2c(C)nn(C)c2C)c1OC`, for which the INHIBITION is 31%. The same measure for `Cc1cc(C)n(CC(=O)N(C)Cc2csc(-c3cccs3)n2)c(=O)n1`: 38.5%; for `CCCc1nc(CNc2nc(C)nc3oc(C)nc23)cs1`: 50.8%; for `CNS(=O)(=O)CC(=O)NC(c1cc(C)sc1C)C(C)C` (centres undefined): 16.6%. For the compound `Cc1cc(S(C)(=O)=O)c(C)c(S(=O)(=O)NCC2CCCO2)c1` (centres undefined), the INHIBITION is 48.4%. The same measure for `CCC(C(=O)N(C)Cc1cc(-c2ccccc2)n[nH]1)n1cccn1` (centres undefined): 5.11%; for `CC(C)NC(=O)c1cc2c(c3ccccc3n2C)n1C(=O)N(C)C`: 36.9%. Regarding `CCC1CCCN(Cc2nc3ccccc3c(=O)[nH]2)C1` (centres undefined), the INHIBITION was 67.5%.

On to `CCC(CC)C(=O)c1c[nH]c(C(=O)N2CCN(c3ccccc3)CC2)c1`, for which the INHIBITION is reported as -26.8%. Regarding `CCN(CC)c1ncccc1CNCc1ccc(-c2ccn[nH]2)s1`, the INHIBITION was 27.6%. The same measure for `Cc1ccc(Nc2ncnc3c2CCN(CC2CCOC2)CC3)cc1` (centres undefined): 29.8%; for `CS(=O)(=O)N1CCC(Cc2cnc(Br)cn2)CC1`: 33.2%. The same measure for `Cc1cc(C)n(CC2CCCN2C(=O)c2c[nH]c(=O)c(Cl)c2)n1` (centres undefined): 21%; for `Nc1nccnc1C(=O)NCCCNc1ccc(C(F)(F)F)cn1`: 25.55%; for `O=C(Nc1cnccn1)[C@H]1C[C@H]2OCC[C@H]2N(c2ncc(F)cn2)C1`: 60%. Take `CN(C)C[C@]12COC[C@H]1CN(Cc1ccc3ccccc3n1)C2`: the INHIBITION came to 4.02%. In the case of `Nc1nccc(NCc2cc3n(n2)CCCN(C(=O)C2CCC2)C3)n1`, the INHIBITION is recorded as 28.5%. In the case of `Cc1cc(C(=O)N2CCCC(C)C2)ccc1NCc1nc(C(C)C)no1` (centres undefined), the INHIBITION is recorded as 18.2%. For `c1cc(CN2CC[C@@H]3CN(c4cnccn4)C[C@@H]3C2)ccn1`, the INHIBITION is 27.6%.

These data come from ChEMBL document CHEMBL4513216, “Probing the Open Global Health Chemical Diversity Library for Multistage-Active Starting Points for Next-Generation Antimalarials” (ACS Infect Dis, 2020).
